Molecules are shown by their SMILES. Values joined by “and” are separate entries in the source; they are usually repeats but may differ in a detail not shown here. Equal values may be shown once. Records with an inconclusive call do not appear. Where a structure was tested more than once in an assay, its records may differ in their call. Active and inactive are the calls of the source. Unless noted, calls follow the shape of the dose curve; as a rule, active = well fitted curve in the direction sought with a large enough effect in the repeat runs; inconclusive = weak or mixed curves; inactive = no such curve, though single readings can be large; an effect the other way counts as inactive or inconclusive.

Assay [1] is described as follows: qHTS assay to identify aromatase inhibitors - cell viability counter screen (AID 743084).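 Also: cells stimulated with testosterone during compound exposure; nearly all actives have a fitted effect of over 55% in size.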 Also: potency is read from the fitted curve at half-maximal effect.
In assay [2] the target is Aryl hydrocarbon receptor (Homo sapiens) (UniProt P35869). Put plainly: qHTS assay to identify small molecule that activate the aryl hydrocarbon receptor (AhR) signaling pathway (AID 743085). Also: nearly all actives have a fitted effect of over 15% in size. Also: potency is read from the fitted curve at half-maximal effect.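 As to activation: HG2L7.5c1 human HepG2 liver cells with stably integrated DRE-driven firefly reporter; series mostly up to about 70 µM.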 In short, it runs like this: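 Luminescence (ONE-Glo) from a dioxin-responsive-element luciferase reporter in HG2L7.5c1 HepG2 cells after 24 hr compound exposure at 37C; viability measured by CellTiter-Fluor fluorescence beforehand.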

Assay [3] is described as follows: qHTS assay to identify small molecule that activate the aryl hydrocarbon receptor (AhR) signaling pathway - cell viability counter screen (AID 743086). Also: nearly all actives have a fitted effect of over 45% in size. Also: potency is read from the fitted curve at half-maximal effect.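 As to viability change, negative = cytotoxic: HepG2 liver cells carrying the AhR DRE luciferase reporter; series mostly up to about 70 µM.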 The method, boiled down: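 HepG2-AhR-luc (HG2L7.5c1) cells, 4000/well, treated 24 h at 37 C with compound; viability measured as CellTiter-Fluor fluorescence after 30 min in the same wells as the luciferase read.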

Assay [4] deals with Peroxisome proliferator-activated receptor gamma (Homo sapiens) (UniProt P37231). Put plainly: qHTS assay to identify small molecule agonists of the peroxisome proliferator-activated receptor gamma (PPARg) signaling pathway (AID 743094; active = well fitted activation curve with a large enough effect in the signal ratio in the repeat runs, not every such curve was filed as active; the % refers to the signal ratio). In short, it runs like this: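 Beta-lactamase FRET fluorescence was the read-out after a 1 h room-temperature substrate step, following 17 h compound treatment at 37C of HEK293H cells expressing a UAS-driven bla reporter responsive to PPARg.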

For assay [5] the target is unchanged. Put plainly: qHTS assay to identify small molecule antagonists of the peroxisome proliferator-activated receptor gamma (PPARg) signaling pathway (AID 743191; calls by dose curve; also: nearly all actives have a fitted effect of over 30% in size; also: potency is read from the fitted curve at half-maximal effect; as to ratio activity, negative = inhibition: series mostly up to about 63 µM). The method, boiled down: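 GeneBLAzer PPARg UAS-bla HEK293H cells, 5 h post-plating, exposed to compounds 17 h at 37C. LiveBLAzer B/G FRET substrate added for 1 h at room temperature; beta-lactamase reporter read by fluorescence intensity.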

Assay [6] is described as follows: qHTS assay to identify small molecule antagonists of the peroxisome proliferator-activated receptor gamma (PPARg) signaling pathway - cell viability counter screen (AID 743194). Also: nearly all actives have a fitted effect of over 55% in size. Also: potency is read from the fitted curve at half-maximal effect. In short, it runs like this:
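Cytotoxicity counter screen in PPARg-bla HEK293H cells, same wells as reporter assay. Compounds plus 50 nM rosiglitazone (final) for 17 h at 37 C, then viability read by CellTiter-Glo luminescence.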

A short description of assay [7]: qHTS assay for small molecule agonists of the antioxidant response element (ARE) signaling pathway - cell viability counter screen (AID 743203; calls by dose curve; also: nearly all actives have a fitted effect of over 55% in size; also: potency is read from the fitted curve at half-maximal effect). The method, boiled down:
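HepG2 cells carrying ARE-driven beta-lactamase; 2,000 cells/well; 5 hrs plating; compound pinned from DMSO; 16 hrs 37C/5% CO2; CellTiter-Glo added; 30 min RT; luminescence.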

Assay [8] is described as follows: qHTS assay for small molecule agonists of the antioxidant response element (ARE) signaling pathway (AID 743202; active = well fitted activation curve with a large enough effect in the signal ratio in the repeat runs, not every such curve was filed as active; the % refers to the signal ratio; also: potency is read from the fitted curve at half-maximal effect). The method, boiled down: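 Agonist mode reporter screen: HepG2 cells with ARE-controlled beta-lactamase are incubated with test compounds for 16 h at 37 C, and beta-lactamase activity is measured as fluorescence of cleaved B/G FRET substrate.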
A short description of assay [9]: qHTS assay for small molecule activators of the heat shock response signaling pathway - cell viability counter screen (AID 743209). Also: nearly all actives have a fitted effect of over 50% in size. Also: potency is read from the fitted curve at half-maximal effect. In short, it runs like this: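 Luminescence from CellTiter-Glo, added after the beta-lactamase FRET read, gave the viability signal. Cells were HSE-bla HeLa treated with DMSO-dissolved compounds for 5 h at 37 C following overnight plating.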

Assay [10] in a line: qHTS assay for small molecule activators of the heat shock response signaling pathway (AID 743210; active = well fitted activation curve with a large enough effect in the signal ratio in the repeat runs, with a control signal flat, not every such curve was filed as active; the % refers to the signal ratio;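 also: HeLa cells with beta-lactamase reporter driven by heat shock elements; series mostly up to about 63 µM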). In short, it runs like this: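 Quantitative high-throughput format using an engineered HeLa line in which heat shock response elements drive beta-lactamase; after 5 h with compound, cells received a B/G FRET substrate and fluorescence was read.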
% is scaled to controls: 0 for no effect and ±100 for the full control effect.

Chain of Aryl hydrocarbon receptor (Homo sapiens) (P35869 whole entry, looked up): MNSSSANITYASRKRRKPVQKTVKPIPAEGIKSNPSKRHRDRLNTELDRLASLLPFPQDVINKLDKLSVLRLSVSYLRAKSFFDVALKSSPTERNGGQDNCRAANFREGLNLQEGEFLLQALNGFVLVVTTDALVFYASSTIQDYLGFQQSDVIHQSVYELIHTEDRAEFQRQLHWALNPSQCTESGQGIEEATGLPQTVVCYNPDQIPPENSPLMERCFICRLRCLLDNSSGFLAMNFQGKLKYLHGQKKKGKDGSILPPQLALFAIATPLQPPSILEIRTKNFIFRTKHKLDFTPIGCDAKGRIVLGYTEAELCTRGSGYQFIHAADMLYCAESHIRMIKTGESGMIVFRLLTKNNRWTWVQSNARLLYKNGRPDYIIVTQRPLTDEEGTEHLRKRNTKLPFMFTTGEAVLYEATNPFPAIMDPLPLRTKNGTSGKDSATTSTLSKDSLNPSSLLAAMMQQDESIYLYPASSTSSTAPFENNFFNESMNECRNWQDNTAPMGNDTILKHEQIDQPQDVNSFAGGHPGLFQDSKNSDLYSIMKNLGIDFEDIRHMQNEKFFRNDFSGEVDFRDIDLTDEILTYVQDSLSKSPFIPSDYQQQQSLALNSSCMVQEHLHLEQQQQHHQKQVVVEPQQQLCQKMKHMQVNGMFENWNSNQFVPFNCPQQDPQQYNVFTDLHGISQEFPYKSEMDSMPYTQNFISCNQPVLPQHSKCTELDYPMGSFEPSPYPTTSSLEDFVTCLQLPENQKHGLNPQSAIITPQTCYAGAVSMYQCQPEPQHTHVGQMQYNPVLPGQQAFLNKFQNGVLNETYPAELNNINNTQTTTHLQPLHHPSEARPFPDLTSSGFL
Chain of Peroxisome proliferator-activated receptor gamma (Homo sapiens) (P37231 whole entry, looked up): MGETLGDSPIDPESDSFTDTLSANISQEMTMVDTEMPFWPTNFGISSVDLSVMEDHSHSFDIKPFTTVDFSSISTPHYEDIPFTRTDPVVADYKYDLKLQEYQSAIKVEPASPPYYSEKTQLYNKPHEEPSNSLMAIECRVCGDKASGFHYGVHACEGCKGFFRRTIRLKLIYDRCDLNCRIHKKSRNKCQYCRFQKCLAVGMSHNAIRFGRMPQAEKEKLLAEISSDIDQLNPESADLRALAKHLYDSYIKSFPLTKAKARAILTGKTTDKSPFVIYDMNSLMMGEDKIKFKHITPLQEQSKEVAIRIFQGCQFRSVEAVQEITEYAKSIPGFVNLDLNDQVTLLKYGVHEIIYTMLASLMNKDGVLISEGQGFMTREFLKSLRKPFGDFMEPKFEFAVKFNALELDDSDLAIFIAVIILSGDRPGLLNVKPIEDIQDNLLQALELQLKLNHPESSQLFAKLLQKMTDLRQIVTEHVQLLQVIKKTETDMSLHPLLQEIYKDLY

In the case of `CCC(=O)OCCc1ccccc1`, the Potency result in assay [1], in assay [2], in assay [3], in assay [4], in [5] and in assay [6] was “inactive” in each case. Besides, the Potency entry in assay [7] was “inactive”.
With `CC(C)=C1CC[C@@H](C)CC1=O`, the Potency result in assay [1], in [2], in assay [3], in assay [4], in assay [5] and in assay [8] was “inactive” throughout. The Potency entry in assay [7], in [9] and in assay [10] was “inactive” in each case.
With `CSc1c(Cl)c(Cl)c(Cl)c(Cl)c1Cl`, the Potency result in assay [1], in [2], in assay [3] and in assay [4] was “inactive” in each case.
Regarding `NC(=O)c1ccccc1N`, the Potency result in assay [1], in assay [2], in assay [3], in assay [4], in [5] and in [6] was “inactive” throughout. Further, the Potency entry in assay [8], in [7], in [9] and in [10] was “inactive” in each case.
`C(=C/c1ccccc1)/c1ccccc1`: the Potency result in assay [1], in assay [2], in assay [3], in [4], in [5] and in assay [6] was “inactive” each time. For the same compound, the Potency entry in assay [7], in assay [9] and in assay [10] was “inactive” each time.
With `CCCCCCCOC(=O)c1ccc(O)cc1`, the Potency result in assay [1], in assay [2], in [3], in assay [4], in assay [8] and in assay [7] was “inactive” each time. In assay [5], the Potency was 43.6 µM (active).
Take `Cc1cccc(Br)c1`: the Potency result in [1], in assay [2], in assay [3], in assay [4], in [5] and in assay [6] was “inactive” in each case. For the same compound, the Potency result in assay [8], in [7], in assay [9] and in assay [10] was “inactive” in each case.
`c1ccc(Nc2cccc3ccccc23)cc1`: the Potency is 39.1 µM (active) in [1]; 49.2 µM (active) and 54.5 µM (active) in [2]; 49.6 µM (active) and inactive in assay [5]. The Potency entry in [3], in assay [4], in [6], in assay [8], in assay [7] and in assay [9] was “inactive” each time. Moreover, the Potency entry in assay [10] is “inactive”.
For the compound `Cc1cn[nH]c1`, the Potency result in [1], in [2], in [3], in assay [4], in assay [5] and in [6] was “inactive” throughout. For the same compound, the Potency entry in assay [8], in [7], in [9] and in assay [10] was “inactive” in each case.
Turning to `N[C@@H](CSSC[C@H](N)C(=O)O)C(=O)O`, the Potency result in assay [1], in [2], in [3] and in assay [4] was “inactive” in each case. In addition, the ratio activity, negative = inhibition in assay [5] was 3.31% [at 0.55 µM] (inactive). The activation in assay [8] is 9.27% [at 0.756 µM] (inactive). In [7], the viability change, negative = cytotoxic was -0.389% [at 0.756 µM] (inactive).
`CC1CCCNC1` (stereo not given): the Potency result in [1], in [2], in assay [3], in [4], in assay [5] and in [6] was “inactive” throughout. In addition, the Potency entry in assay [8] and in [7] was “inactive” throughout.
On to `C/C=C/C=N/NC(=O)c1ccncc1`, for which the Potency result in [1], in [3], in [4], in [5], in assay [6] and in assay [7] was “inactive” throughout. The figures for the Potency in [2], in assay [8] and in assay [9] were 9.44 µM (active), 6.68 µM (active) and 18.8 µM (active), respectively.
Turning to `C=C(C)C(=O)OCCC[Si](Cl)(Cl)Cl`, the Potency entry in [1], in assay [2], in assay [3], in assay [4], in [5] and in [6] was “inactive” each time. The Potency result in assay [8], in assay [7], in assay [9] and in [10] was “inactive” throughout.
As to `CC(C)(C)CC(C)(C)c1ccccc1O`, the Potency in assay [1] is 48.8 µM (active); in [6], 43.9 µM (active); in assay [7], 61.4 µM (active); in assay [9], 55.2 µM (active). Moreover, the Potency entry in assay [2] and in assay [3] was “inactive” each time.
For `O=C1c2c(O)ccc([N+](=O)[O-])c2C(=O)c2c([N+](=O)[O-])ccc(O)c21`, the Potency in assay [1] was 9.6 µM (active); in [3] it was 19.2 µM (active); in assay [5], 6.85 µM (active); in [6], 8.63 µM (active); in assay [7], 3.82 µM (active); in assay [9], 10.9 µM (active). The Potency result in assay [2] is “inactive”.
Turning to `Clc1ccc(C(Cn2ccnc2)OCc2ccsc2Cl)c(Cl)c1` (stereo not given), the Potency result in assay [1], in [2], in [4] and in assay [9] was “inactive” each time. Besides, the Potency in assay [3] was 26.6 µM (active).
With `Oc1ccc(-c2ccccc2)c(Cl)c1`, the Potency result in assay [1], in [2], in assay [3], in assay [4], in assay [7] and in assay [9] was “inactive” each time.
`CNC(=O)c1cc(Oc2ccc(NC(=O)Nc3ccc(Cl)c(C(F)(F)F)c3)cc2)ccn1`: the Potency was 23.7 µM (active) in [1], 18.8 µM (active) in assay [3], 10.6 µM (active) in assay [5] and 18.8 µM (active) in [6]. In addition, the Potency result in assay [2] and in assay [9] was “inactive” in each case.
Take `O=C1NCCN1CCN1CCC(c2cn(-c3ccc(F)cc3)c3ccc(Cl)cc23)CC1`: the Potency was 29.8 µM (active) in [1], 23.7 µM (active) in assay [3], 29.8 µM (active) in assay [6] and 26.6 µM (active) in assay [7]. The Potency result in [2], in assay [4] and in [9] was “inactive” throughout.
With `COC(=O)NCCC[Si](OC)(OC)OC`, the Potency result in assay [1], in [2], in [3], in assay [4], in assay [6] and in [7] was “inactive” in each case. Further, in assay [9], the Potency entry was “inactive”.
As for `COc1cc(C=C2CCC/C(=C\c3ccc(O)c(OC)c3)C2=O)ccc1O`, the Potency in assay [1] was 21.1 µM (active); in assay [3], 23.7 µM (active); in assay [6], 21.1 µM (active); in assay [7], 26.6 µM (active). For the same compound, the Potency entry in assay [2] was “inactive”.
For `[O]=[Zr]`, the Potency entry in [1], in assay [2], in assay [3], in assay [4], in [6] and in assay [7] was “inactive” in each case. For the same compound, the Potency entry in [9] is “inactive”.
For `O=C(O)c1cccc(Cl)n1`, the Potency result in [1], in assay [2], in [3], in [4], in [6] and in assay [7] was “inactive” each time.
Turning to `CO[C@H]1C=CO[C@@]2(C)Oc3c(C)c(O)c4c(O)c(cc(O)c4c3C2=O)NC(=O)/C(C)=C\C=C/[C@H](C)[C@H](O)[C@@H](C)[C@@H](O)[C@@H](C)[C@H](OC(C)=O)[C@@H]1C`, the Potency result in assay [1] was “inactive and 13.8 µM (active)”. Also, the Potency result in [2], in [3], in [4], in assay [6], in assay [7] and in assay [9] was “inactive” each time. Also, the Potency entry in [10] was “inactive”.
